# Data from PubChem BioAssay AID493205 (National Center for Advancing Translational Sciences (NCATS), 2011).
# This is one part of the list. Where a call stands in place of a potency, no number is given. Results filed as inconclusive are left out. The source made the active and inactive calls. Calls come from the whole dose curve; as a rule, active = well fitted inhibition curve with a large enough effect; inconclusive = small, poorly fitted or top-dose-only effect, or effect the other way; inactive = no such curve, though single readings can be large or run the other way.
# Target: Muscleblind-like protein 1 (Homo sapiens) (UniProt Q9NR56)
# Experiment: qHTS Assay for Inhibitors of MBNL1-poly(CUG) RNA binding: Initial hit validation in AlphaScreen assay for MBNL1-(CUG)12 binding
# Details: AlphaScreen MBNL1-His / biotin-(CUG)12 binding; series mostly up to 57.7 µM
# Excerpt: NIH Chemical Genomics Center [NCGC] NIH Molecular Libraries Probe Production Centers Network [MLPCN] MLPCN Grant: R03 MH087421-01 Assay Submitter (PI): Charles Thornton NCGC Assay Overview: Expanded CTG repeats in the 3' untranslated region of the DM protein kinase (DMPK) gene causes type I myotonic dystrophy (DM1). DM1 is a multi-systemic disease with a prevalence of 1/7000. Clinical features include myotonia, progressive muscle weakness and wasting, cardiac arrhythmia, insulin resistance, hypersomnolence, cataracts, and other symptoms. The pathogenic effect of expanded CTG repeats stems from deleterious effects of the mutant transcript. CUGexp mRNA accumulates in nuclear foci and sequesters proteins of the muscleblind family, of which MBNL1 is the most common family member in skeletal muscles. The binding interaction between MBNL1 and CUGexp tracts leads to deregulation of alternative splicing and is therefore a key molecular step in the pathogenesis of DM1. […]
# NCGC Assay Protocol Summary: This is a proximity-based binding assay with MBNL1-His and Biotin-(CUG)12 RNA. […] The AC50 values were determined from concentration-response data modeled with the standard Hill equation Assay buffer: 20mM HEPES, 110mM KCl, 10mM NaCl, 2mM MgCl2, 2mM CaCl2, 5mM DTT, 0.1% BSA, 0.05% Tween 20 1536-well assay protocol for the MBNL1-(CUG)12 binding assay: (1) Add 2 ul/well 20nM MBNL1-His, 20nM Biotin-(CUG)12 (2) Add 23 nL compounds in DMSO solution. […] (3) Add 1 ul of Nickel-coated AlphaScreen acceptor beads (6.25 ng/ul final concentration) (4) Incubate 30 min at room temperature (5) Add 1 ul of Streptavidin-conjugated AlphaScreen donor beads (6.25 ng/ul final concentration) (6) Incubate 60 min at room temperature (7) Detect the assay plate in a EnVision plate reader (PerkinElmer) with AlphaScreen protocol Keywords: mytonic dystrophy type I, DM1, muscleblind like 1, MBNL1, CUG expansion, protein-RNA binding inhibitor, high throughput screening, MLSMR, MLSCN, NIH Roadmap, qHTS and NCGC
# Chain of Muscleblind-like protein 1 (Homo sapiens) (Q9NR56 whole entry, looked up): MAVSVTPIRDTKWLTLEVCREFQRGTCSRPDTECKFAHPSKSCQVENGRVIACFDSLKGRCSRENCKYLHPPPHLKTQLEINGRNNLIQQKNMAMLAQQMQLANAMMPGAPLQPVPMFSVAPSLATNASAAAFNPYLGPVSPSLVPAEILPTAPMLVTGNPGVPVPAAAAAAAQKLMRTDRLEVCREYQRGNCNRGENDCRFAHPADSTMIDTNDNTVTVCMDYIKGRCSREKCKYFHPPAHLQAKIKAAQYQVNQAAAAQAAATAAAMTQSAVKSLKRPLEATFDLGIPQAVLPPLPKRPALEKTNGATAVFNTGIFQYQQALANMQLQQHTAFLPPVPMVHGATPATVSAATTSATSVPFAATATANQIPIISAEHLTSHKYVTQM
row,Compound,Potency
1,COc1ccc(Cc2n[nH]c(=S)n2NC(=O)Nc2ccc(C)cc2)cc1,inactive
2,COc1cccc(NC(=O)Cn2cnc3sc(C)c(S(=O)(=O)N4CCN(C)CC4)c3c2=O)c1,inactive
3,CCOC(=O)c1c(C)[nH]c2c1-c1ccccc1C(=O)C2=O,4.11 µM (active)
